# In PubChem BioAssay (NCATS):
# Several values for one entry are separate records, joined by “and”; a condition that tells them apart may be missing. Equal entries are not always repeated. Records with an inconclusive call do not appear. Values without a mark were called inactive. Activity calls are given as the source filed them. Calls come from the whole dose curve; as a rule, active = well fitted curve in either direction with a large enough effect (not every such curve was filed as active); inconclusive = small, poorly fitted or top-dose-only effect, or another doubt; inactive = flat fitted curve, though single readings scatter.
# Assay: NFAT Signaling Pathway (AID 444)
# Details: Jurkat NFAT-bla M1, carbachol, beta-lactamase ratio, 5 h; at 17.2 µM (top of the series)
# Description: NCGC Assay Overview: The nuclear factor of activated T cells (NFAT) family of transcription factors has been found primarily in most immune system cells and some other non-immune cells. NFAT plays the immunomodulatory role, primarily in T-cell activation and differentiation. NFAT target genes are also involved in the regulation of apoptosis and differentiation in non-immune cell types. The NFAT sequence was engineered to the upstream of the ?-lactamase reporter gene and transfected into Jurkat cells with co-transfection of muscarinic receptor1 [provided by Invitrogen Corp]. When an extracellular stimulus, such as carbachol, binds to the GPCR M1 receptor, it stimulates a signaling cascade that activates NFAT response element and ?-lactamase expression by phosphorylating the NFAT binding protein. This cell based ?-lactamase reporter gene assay can accurately monitor any changes occurring along the NFAT pathway, and can be used for screening small molecule inhibitor or activator upon activation by carbachol EC50 concentration. A small molecular library were screened in a titration series resulting in AC50s (can be either IC50s or EC50s).
# NCGC Assay Protocol Summary: The cells were prepared in RPMI 1640 medium containing 0.1% dialyzed FBS and 25 mM HEPES at 1.6 x 10^6cell/ml. The assay was performed in 1536-well plate format as follows: 5 ul of cell preparation 23 nl of compounds 1ul of carbachol (final concentration 1 uM) Briefly centrifuge the plates and incubate at 37 °C for 5 hours 1 ul of CCF4 dye mixture Incubate the plates at RT for 1 hour Read the plate in EnVision plate reader (Ex= 405nm, and Em1=460nm and Em2=530nm). The %Activity was determined from the ratio of 460nm/530nm. Data normalization and AC50 calculations were accomplished using GeneData software.
# % is set by controls: 0 for no effect and ±100 for the full control effect.
row,SMILES,"activity change, negative = inhibition"
1,Cc1nnc(SCC2=C(C(=O)O)N3C(=O)[C@@H](NC(=O)Cn4cnnn4)[C@H]3SC2)s1,-25%
2,CN1CCN(C2=Nc3ccccc3Oc3ccc(Cl)cc32)CC1,-75.6% (active)
3,CCCOc1ccccc1-c1nc2n[nH]nc2c(=O)[nH]1,14.8%
4,CCCCNC(=O)NS(=O)(=O)c1ccc(C)cc1,-4.27%
5,CC1=NS(=O)(=O)c2cc(Cl)ccc2N1,-1.94% and 7.03%
6,CN(C)CCOC(=O)COc1ccc(Cl)cc1,0.868%
7,COCCOC(=O)C1=C(C)NC(C)=C(C(=O)OC(C)C)C1c1cccc([N+](=O)[O-])c1 (stereo not given),-7.25%
8,C[N+](C)(C)CCCCCCCCCC[N+](C)(C)C,-20.5% and -5.13%
9,CCN(CC)CC(=O)Nc1c(C)cccc1C,-9.77% and 9.98% and -29.3%
10,CCO/C([O-])=N/c1c[n+](N2CCOCC2)no1,-13.9% and -20.6%
11,CN/C(=C\[N+](=O)[O-])NCCSCc1ccc(CN(C)C)o1,-7.07%
12,CC[N+](C)(C)c1cccc(O)c1,-26.4%
13,COCCc1ccc(OCC(O)CNC(C)C)cc1 (stereo not given),-25.7%
14,COCCCC/C(=N\OCCN)c1ccc(C(F)(F)F)cc1,24.5%
15,NC(=O)N1c2ccccc2C=Cc2ccccc21,3.6%
16,CC(C)NNC(=O)c1ccncc1,-0.394%
17,Cc1ccc(Cl)c(Nc2ccccc2C(=O)O)c1Cl,-24% and 22.1%
18,CN(C)[C@@H]1C(=O)C(C(N)=O)=C(O)[C@@]2(O)C(=O)C3=C(O)c4c(O)ccc(Cl)c4[C@@H](O)[C@H]3C[C@@H]12,0.847%
19,CO[C@@]1(NC(=O)CSCC#N)C(=O)N2C(C(=O)O)=C(CSc3nnnn3C)CS[C@@H]21,-23.9%
20,Cc1scc2c1N(C(=O)CN1CCN(C)CC1)c1ccccc1NC2=O,-41.8% (active)
21,CCCCNc1c(C(=O)OCC)c(C)nc2c1cnn2CC,-22.8%
22,CN(C)CC/C=C1\c2ccccc2COc2ccccc21,-44.9% (active)

# Same assay, conditions: Jurkat NFAT-bla M1, carbachol, beta-lactamase ratio, 5 h; at 38 µM (top of the series)
row,SMILES,"activity change, negative = inhibition"
1,O=C(O)CN(CCOCCOCCN(CC(=O)O)CC(=O)O)CC(=O)O,0.822%
2,CCCOc1ccccc1-c1nc2n[nH]nc2c(=O)[nH]1,2.4%
3,CCCCNC(=O)NS(=O)(=O)c1ccc(C)cc1,12.5%
4,COC(=O)[C@@H](N)Cc1ccc(O)c(O)c1,5.8%
5,CC1=NS(=O)(=O)c2cc(Cl)ccc2N1,2.63%
6,CN(C)CCOC(=O)COc1ccc(Cl)cc1,7.1%
7,C[N+](C)(C)CCCCCCCCCC[N+](C)(C)C,-4.26%
8,CCN(CC)CC(=O)Nc1c(C)cccc1C,0.823%
9,CCO/C([O-])=N/c1c[n+](N2CCOCC2)no1,-9.67%
10,CN/C(=C\[N+](=O)[O-])NCCSCc1ccc(CN(C)C)o1,1.99%
11,CC[N+](C)(C)c1cccc(O)c1,-18.1%
12,NC(=O)N1c2ccccc2C=Cc2ccccc21,3.87%
13,CC(C)NNC(=O)c1ccncc1,-0.596%
14,Cc1ccc(Cl)c(Nc2ccccc2C(=O)O)c1Cl,0.114%
15,NCCCNCCSP(=O)(O)O,-0.295%
16,CCC(=O)c1ccc2c(c1)N(CCCN(C)C)c1ccccc1S2,-89.3% (active)
17,Cc1scc2c1N(C(=O)CN1CCN(C)CC1)c1ccccc1NC2=O,-72.8% (active)
18,CCCCNc1c(C(=O)OCC)c(C)nc2c1cnn2CC,-0.356%
